Bioassay records as filed in PubChem.
Hits are enriched below; roughly 9.4% of the tested compounds scored in any of these assays.
Rab9 prom act = qHTS Assay for Rab9 Promoter Activators; Huh7 Rab9 promoter-luciferase reporter, luminescence, 24 h; Potency, µM (titrated, usually from 9.22 µM), usual class: activators; hit rate 2.8% among 320,000; AID 485297, 2010; note: nearly all actives have a fitted effect of over 60% in size
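Cell-based reporter: Huh7 stable for Rab9 promoter-driven luciferase, plated in reduced-serum medium with 10% FBS at 1500 cells/well, compound-treated 24 h at 37 °C, luminescence read after 10 min reagent.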
NPC1 promoter act = qHTS Assay for NPC1 Promoter Activators. AID 485313, 2010. Huh7 NPC1 promoter luciferase reporter, 24 h. Potency, µM (titrated, usually from 9.22 µM), most hits filed as activators. hit rate 2.4% among 320,000; note: nearly all actives have a fitted effect of over 60% in size
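NPC1 promoter–luciferase Huh7 cells; 24 h compound; luminescence.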
ELG1 DNA repair = qHTS screen for small molecules that inhibit ELG1-dependent DNA repair in human embryonic kidney (HEK293T) cells expressing luciferase-tagged ELG1; hit rate 2.3% among 330,000; Potency, µM (highest dose often 46.1 µM), most hits filed as inhibitors; HEK293T ELG1-luciferase reporter, luminescence, 16 h; DNA damage induced by 5-fluorouridine; note: nearly all actives have a fitted effect of over 55% in size
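Quantitative HTS, concentration-response format. 2,000 cells/well co-treated with 5-fluorouridine and compound, 16 hr in 5% CO2 at 37 °C; ONE-Glo luminescence read after 30 min.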
SMN2 splice up = qHTS Assay for Enhancers of SMN2 Splice Variant Expression | HEK293 SMN2-luciferase splicing reporter, luminescence, 30-36 h | Potency, µM (titrated, usually from 46.1 µM), hits mostly activators | hit rate 2.8% among 210,000 | AID 1458, 2008; note: nearly all actives have a fitted effect of over 55% in size
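HEK293 cells carry an SMN2 minigene-luciferase reporter in which exon 7 inclusion puts luciferase in frame. Cells were seeded at 2000 cells/well, attached for 10-12 hours, then exposed to compounds for 30-36 hours at 37C before ONE-Glo luminescence.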
FLuc counter = qHTS profiling assay for firefly luciferase inhibitor/activator using purifed enzyme and Km concentrations of substrates (counterscreen for miR-21 project). Luciferin 4-monooxygenase (Photinus pyralis), P08659. AID 588342, 2011. Potency, µM (highest dose often 57.5 µM), most hits filed as inhibitors. purified FLuc, Km substrates, luminescence inhibition. hit rate 6.9% among 360,000; note: nearly all actives have a fitted effect of over 55% in size
Target sequence (P08659 whole entry, looked up): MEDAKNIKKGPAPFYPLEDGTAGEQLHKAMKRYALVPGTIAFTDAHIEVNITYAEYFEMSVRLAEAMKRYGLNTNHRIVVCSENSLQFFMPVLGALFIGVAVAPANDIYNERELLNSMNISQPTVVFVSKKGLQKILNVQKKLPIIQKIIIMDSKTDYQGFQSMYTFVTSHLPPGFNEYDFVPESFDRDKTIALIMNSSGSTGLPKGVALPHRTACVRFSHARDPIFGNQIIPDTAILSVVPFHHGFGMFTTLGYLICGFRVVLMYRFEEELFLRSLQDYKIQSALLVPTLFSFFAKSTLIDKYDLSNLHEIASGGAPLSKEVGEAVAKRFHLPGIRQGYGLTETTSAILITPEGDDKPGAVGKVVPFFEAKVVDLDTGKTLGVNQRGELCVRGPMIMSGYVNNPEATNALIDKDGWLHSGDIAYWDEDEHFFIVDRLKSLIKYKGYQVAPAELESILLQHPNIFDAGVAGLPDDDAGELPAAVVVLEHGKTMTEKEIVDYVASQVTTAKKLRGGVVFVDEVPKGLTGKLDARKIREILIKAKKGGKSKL
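Purified P. pyralis luciferase (10nM final) with 10uM D-luciferin and 10uM ATP (Km levels) in 50mM Tris acetate pH 7.5, 10mM Mg acetate, 0.01% Tween-20, 0.05% BSA; qHTS 6-point titration, ~60 µM downward; luminescence read.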
ELG1 genotox = qHTS screen for small molecules that induce genotoxicity in human embryonic kidney (HEK293T) cells expressing luciferase-tagged ELG1; HEK293T ELG1-luciferase reporter, luminescence, 16 h; Potency, µM (highest dose often 46 µM), actives largely listed as activators; hit rate 1.3% among 330,000; AID 504466, 2011; note: nearly all actives have a fitted effect of over 60% in size
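DMSO vehicle served as control against compound-treated ELG1-luciferase HEK293T cells; exposure lasted 16 hr at 37 °C and 5% CO2, followed by ONE-Glo luminescence detection after 30 min.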
A number is an active result; - = inactive; ? = inconclusive; . = no result given; [ ] = dose if it differs, or a comment. Calls come from the whole dose curve; as a rule, active = well fitted curve in the direction sought with a large enough effect; inconclusive = small, poorly fitted or top-dose-only effect, or another doubt; inactive = no such curve, though single readings can be large; an effect the other way counts as inactive or inconclusive.

SMILES	Rab9 prom act	NPC1 promoter act	ELG1 DNA repair	SMN2 splice up	FLuc counter	ELG1 genotox
Oc1oc(-c2cccc3ccccc23)nc1/C=N/c1nccs1	-	-	-	-	-	-
CSCCNC(=O)c1ccc(C(C)(C)C)cc1	4µM	4µM	?	?	3µM	?
CC[C@H]1CN(C)[C@H]2Cc3c([nH]c4ccccc34)C(=O)C[C@H]1[C@H]2C(=O)OC	.	.	.	-[9.22 µM]	.	.
O=C(CSCc1ccco1)c1cccs1	1.3µM	4µM	?	-	9.5µM	12µM
CC(=O)c1ccc(OCC(=O)Nc2cccc(S(=O)(=O)N3CCCC3)c2)cc1	-	-	-	.	?	-
Cc1cccc(-c2cc3nc4c(c(N5CCCC(O)C5)n3n2)CCC4)c1 (stereo unspecified)	-	-	16µM	-	-	-
COc1ccc2nc(NC(=O)CSc3nccc(C)n3)sc2c1	-	-	-	-	?	-
CCOC(=O)N/N=C/c1ccc(N(CC)CC)cc1O	-	-	?	?	23.9µM	?
COc1ccc2nc(SCc3ccccc3C)nc(C)c2c1	?	?	?	22µM	?	?
C/C(=N\NC(=S)Nc1ccc(C)c(C)c1)c1ccc(N2CCOCC2)cc1	-	-	23µM	-	-	-
COc1cccc(C(=O)NCC(c2ccc(N(C)C)cc2)N2CCCC2)c1OC (stereo unspecified)	.	.	.	.	-	.
O=C(O)c1cc(-c2ccc(-c3ccc(-c4cc(C(=O)O)c5cc(Cl)ccc5n4)cc3)cc2)nc2ccc(Cl)cc12	.	.	.	-[9.22 µM]	.	.
COc1ccc(-c2nsc(SCC(=O)NCC3CCCO3)n2)cc1 (stereo unspecified)	?	-	?	-	15µM	-
Cc1csc(N/N=C/c2ccccn2)n1	0.45µM	-	?	3.5µM	2.1µM	12µM
COc1ccccc1NC(=O)Cn1c(=O)n(CCc2ccccc2)c(=O)c2c3c(sc21)CN(C(C)=O)CC3	.	.	.	-	-	.
C/C=C\C(=O)Nc1cccc(C2=NOC3(C2)C[C@H](C(N)=O)N(C(=O)/C=C/CC)C3)c1 (stereo partly specified)	-	-	-	.	-	-
O=C1Nc2ccccc2N(O)N1c1cc(-c2ccc(Cl)cc2)[nH]n1	-	-	-	-	8.5µM	-
CC(C)(C)OC(=O)CN1C(=O)S/C(=C\c2ccc(-c3cccc(C(=O)O)c3)o2)C1=O	3.16µM	?	?	.	15.1µM	?
CC(=O)Nc1ccc(Nc2nnc(-c3ccc(C)c(S(N)(=O)=O)c3)c3ccccc23)cc1	-[1.84 µM]	-	-	-	-	-
COC(=O)Cn1nnc2c(cnn2-c2ccccc2)c1=O	-	-	-	.	-	-
Cn1c(NC(=S)Nc2ccccc2)nc2ccccc21	?	?	?	8.9µM	6.7µM	?
CC(=O)N1CCC(N(Cc2ccc(C)o2)C(=O)Nc2cccc(C(F)(F)F)c2)CC1	.	.	.	.	-	.
Cc1ccc(NC(=O)C(=O)C2C(=O)Nc3ccccc32)cc1 (stereo unspecified)	?	?	?	.	12µM	?
COC(=O)N/N=C\c1ccc(OC/C=C/c2ccccc2)cc1	-	-	-	.	?	-
COC(=O)c1cc2oc3ccccc3c2n1CC(=O)Nc1ccc(OC)c(OC)c1	.	.	.	-	-	.
SMILES	Rab9 prom act	NPC1 promoter act	ELG1 DNA repair	SMN2 splice up	FLuc counter	ELG1 genotox
N[C@@H](Cc1cc(I)c(Oc2ccc(O)cc2)c(I)c1)C(=O)O	.	.	.	-	.	.
COc1ccc(Cl)cc1N1C(=O)/C(=C\c2sccc2C)N=C1SCC(=O)NC1CC1	-	-	16.4µM	-	-	-
O=[N+]([O-])c1cc(/C=N/N2CCCCC2)ccc1Cl	?	-	?	?	?	?
CCc1c(C(=O)c2ccc(Cl)cc2)oc2c(C)c3oc(=O)cc(C)c3cc12	-	-	?	-	-	-
C/C(=N\NC(=O)c1cc(O)ccc1O)c1cccc(NC(=O)c2cccc(Cl)c2)c1	-	-	?	.	8.5µM	-
O=C(Cn1ncc2c([nH]c3ccccc32)c1=O)NCc1cccc(Cl)c1	.	.	.	.	-	.
Cc1cccc(NC(=O)c2sc3nc(-c4ccccc4)cn3c2C)c1C	.	.	.	.	-	.
COc1cccc(C(=O)C2CN(c3ccccc3)CC2c2ccc(Cl)cc2)c1 (stereo unspecified)	-	-	-	-	19µM	-
CCN(c1ccc(C)cc1)S(=O)(=O)c1nnc(NC(=O)c2cccs2)s1	.	.	.	.	13µM	.
CC1=NN(c2ccccc2)C(=O)/C1=C/c1ccc[nH]1	-	-	?	10µM	16.9µM	?
Cc1ccc2c(COC(=O)C3=COCCO3)cc(=O)oc2c1	0.794µM	3.16µM	?	?	0.849µM	1.84µM
COc1ccccc1CNC(=O)Cc1c(C)c2c(cc(C)c3c(C)coc32)oc1=O	.	.	.	-	-	.
CC(C)(C)C(=O)N1CCc2cc(-c3csc(N)n3)ccc21	0.089µM	0.35µM	?	?	0.24µM	?
CC1CCN(C(=O)CSc2nc3ccccc3nc2Cc2ccccc2)CC1	.	.	.	.	-	.
CC(C)(C)C1CCc2c(sc(NC(=O)c3cccc(Cl)c3)c2C(=O)NCc2ccco2)C1 (stereo unspecified)	.	.	.	-	-	.
CCN1CCN(Cc2ccc(NC(=O)c3ccc(C)c(NC(=O)c4ccc5n[nH]nc5c4)c3)cc2C(F)(F)F)CC1	-	-	-	.	19µM	-
COc1ccccc1N1CCN(C(=O)c2cc3c(=O)n(Cc4ccco4)ccc3nc2C)CC1	.	.	.	.	-	.
O=C1N/C(=N\N=C\c2ccccn2)SC1Cc1cccc(SC(F)F)c1 (stereo unspecified)	-	-	-	-	15µM	-
Cc1ccc2c(c1)c(/C=C/c1cc[n+](C)cc1)c(C)n2C	-	-	?	.	-	-
COc1ccc(Nc2nc(NN)nc(Nc3ccc(OC)cc3)n2)cc1	-	-	?	.	10.7µM	-
Clc1ccc(/C=C/c2ncc[nH]2)c(Cl)c1	2.82µM	2.82µM	?	.	2.39µM	?
CCCC1O[C@@H]2C[C@H]3[C@@H]4CCC5=CC(=O)C=C[C@]5(C)C4[C@@H](O)C[C@]3(C)[C@]2(C(=O)CO)O1 (stereo partly specified)	.	.	.	-	.	.
NC(CCC(=O)NC(CCSC(CC(=O)O)C(=O)O)C(=O)NCC(=O)O)C(=O)O (stereo unspecified)	.	.	.	-	.	.
O=C(CSc1cn(CC(=O)N2CCCCC2)c2ccccc12)NCc1ccc(F)cc1	.	.	.	.	-	.
COc1ccccc1/C=N/NC(=Nc1ccc(C)cc1)c1nc2ccccc2s1	-	-	?	-	16.9µM	?
O=C(Cn1cc(SCc2ccccc2)c2ccccc21)N1CCCCCC1	.	.	.	.	-	.
COc1ccc(CNC(=O)CCC(=O)N2CCSc3ccccc32)cc1	.	.	.	.	-	.
CCc1ccc(NC(=O)c2cc(C)on2)cc1	0.89µM	0.5µM	?	6.3µM	3µM	?
